Among all 1,400 compounds or so, about 55 (4%) were called active. The rule behind the calls is not given here. A selection follows. Results with a measured potency or affinity are listed apart.
Assay: viability loss in A549 cells – cell-based, plate reader, cherry-pick samples, cytotoxicity control, dose response (AID 687028);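 note: cells incubated with compound for three days before reading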
Settings: series mostly up to 19.5 µM

Row | Compound | outcome
1 | CC(C)c1ccc(NC(=O)[C@H](NC(=O)[C@@H]2Cc3ccccc3CN2)c2ccccc2)cc1 | inactive
2 | COc1ccc(S(=O)(=O)N2CCC(C(=O)N[C@H](C(=O)NCc3ccccc3)C(C)C)CC2)cc1 | inactive
3 | COc1ccc2c(C)c(CCC(=O)NC3CC3)c(=O)oc2c1C | inactive
4 | C[C@@H]1CN([C@H](C)CO)C(=O)Cc2cc(NC(=O)C3CC3)ccc2O[C@H]1CN(C)C(=O)Nc1ccccc1 | inactive
5 | CCc1nnc(N2C(=O)c3ccccc3C2(O)c2ccccc2)s1 (stereo unspecified) | inactive
6 | O=C(O)CCCCCCCCc1cn(CCc2c[nH]c3ccccc23)nn1 | inactive
7 | CCN1C(=NCCc2c[nH]c3ccccc23)N[C@@H](c2ccccc2)[C@H](C(=O)OC)[C@H]1C | inactive
8 | CCOc1ccc2[nH]c3ncccc3c(=O)c2c1 | inactive
9 | C[C@@H]1CCCCO[C@@H](CN(C)C(=O)C2CCCCC2)[C@H](C)CN([C@H](C)CO)C(=O)c2cc(NC(=O)c3ccncc3)ccc2O1 | inactive
10 | C[C@@H]1CCCCO[C@@H](CN(C)S(=O)(=O)c2ccc(F)cc2)[C@@H](C)CN([C@@H](C)CO)C(=O)c2cc(NC(=O)c3ccccc3)ccc2O1 | inactive
11 | O=C1Nc2ccccc2C(=O)N(C2CCCC2)C1C(=O)NC1CC1 (stereo unspecified) | inactive
12 | COc1cc(OC)cc(C(=O)Nc2ccc3nc4n(c(=O)c3c2)CCCC4)c1 | inactive
13 | CC(C)(C)NC(=O)c1cccc(NC(=O)c2ccc3c(c2)C(=O)N(C(C)(C)C)C3=O)c1 | inactive
14 | O=C(c1ccccc1Cc1ccccc1)N1CCN(S(=O)(=O)c2ccccc2)CC1 | inactive
15 | Cc1cc2oc(=O)cc(Cn3ccnc3)c2cc1Cl | inactive
16 | COc1ccc2c3c([nH]c2c1)[C@H](CO)N(C(=O)Nc1cccc(F)c1)CC31CN(S(=O)(=O)c2ccccc2)C1 | inactive
17 | COc1ccc2c3c([nH]c2c1)[C@H](CO)N(C(C)=O)CC31CN(C(=O)c2cccc(F)c2)C1 | inactive
18 | O=S(=O)(c1cccs1)N1CCN(c2ccnc3cc(Cl)ccc23)CC1 | inactive
19 | CN(C[C@H](Cc1ccccc1)N(C[C@@H](CC1CCCCC1)N(CCc1ccccc1)N=O)N=O)N=O | inactive
20 | CCCCCC(=O)N1C[C@@H](O)[C@H](n2cc(COC(=O)c3ccccc3)nn2)C[C@@H]1c1ccc(C)cc1 | inactive
21 | O=C(C1CCCCC1)N1C[C@H](O)[C@@H](n2cc(C3CC3)nn2)C[C@@H]1c1ccccc1 | inactive

Row | Compound | outcome
22 | Cc1noc(C)c1NC(=O)Nc1ccc2c(c1)C(=O)N([C@@H](C)CO)C[C@@H](C)[C@@H](CN(C)C)OCCCC[C@@H](C)O2 | inactive
23 | CCOC(=O)N1CCC(NCCNC(=O)c2ccc(F)c(F)c2)CC1 | inactive
24 | C[C@H](NC(=O)C1CCN(S(=O)(=O)c2ccccc2)CC1)C(=O)NCc1cccnc1 | inactive
25 | COc1ccc(CN2CCC(C(=O)NC(c3ccc4c(c3)OCO4)c3ccccn3)CC2)cc1 (stereo unspecified) | inactive
26 | COc1ccc(C2NC(=O)NC(C)=C2C(=O)Nc2cccc(C)c2C)cc1 (stereo unspecified) | inactive
27 | CCN(C[C@H]1N[C@@](C)(C(=O)OC)[C@H]2C(=O)N(C)C(=O)[C@@H]12)S(=O)(=O)c1ccc(-c2ccccc2)cc1 | inactive
28 | CC(C)CCNC(=O)C1CC(c2ccccc2C(F)(F)F)=NO1 (stereo unspecified) | inactive
29 | Cc1cccc(N(CC(=O)NC2CC2)S(=O)(=O)c2ccc(Cl)cc2)c1 | inactive
30 | COc1ccc2c3c([nH]c2c1)[C@@H](CO)N(Cc1ccc(F)cc1)CC31CN(C(=O)NC(C)C)C1 | inactive
31 | Cn1cc(CC(=O)Nc2ccc(Nc3cccnc3)cc2)c2ccccc21 | inactive
32 | O=S(=O)(c1ccc(F)cc1)N1CC[C@@H]2[C@H]1c1cc(-c3ccc(F)cc3)ccc1N[C@@H]2CO | inactive
33 | CCC(=O)N1CC[C@@H]2[C@H](CO)Nc3ccc(-c4cccc(C#N)c4)cc3[C@@H]21 | inactive
34 | O=C(OCc1ccccc1)N1CCCC2CC1c1ccccc12 (stereo unspecified) | inactive
35 | CCCCN(C(=O)c1ccc2c(c1)NC(=O)CS2)c1ccccc1 | inactive
36 | C[C@H](NC(=O)[C@@H]1CCCN1C(=O)OC(C)(C)C)c1ccccc1 | inactive
37 | CC1CCC(CN2CCN=C2Nc2ccccc2)CC1 (stereo unspecified) | inactive
38 | COc1cc(-c2cnc3c(NC(C)=O)cc(-c4ccccc4CN(C)C)cn23)cc(OC)c1OC | inactive
39 | COc1ccc(-c2oc3ccc(-c4cc(OC)c(OC)c(OC)c4)cc3c2-c2ccc(OC)nc2)cc1 | inactive
40 | O=C(C1CCCN(S(=O)(=O)c2cccnc2)C1)N1CCN(c2ccccn2)CC1 (stereo unspecified) | inactive
41 | CCC(C)CN1C(=O)CSCC1(C)C(=O)Nc1ccc2c(c1)OCCO2 (stereo unspecified) | inactive
42 | C[C@H](CO)N1C[C@H](C)[C@@H](CN(C)C(=O)CCCN(C)C)OCCCC[C@H](C)Oc2ccc(NC(=O)CCCN(C)C)cc2C1=O | inactive

Row | Compound | outcome
43 | COc1cccc(-c2ccc(C3[C@@H]4CN(S(=O)(=O)c5cn(C)cn5)C[C@H]3N4)cc2)c1 (stereo partly specified) | inactive
44 | CS(=O)(=O)N1[C@@H]2CNC[C@H]1C2c1ccc(-c2ccccc2)cc1 (stereo partly specified) | inactive
45 | O=C(NC1CCCCC1)[C@@H]1[C@@H](CO)[C@@H]2Cn3c(cccc3=O)[C@H]1N2Cc1cccnc1 | inactive
46 | CN(Cc1nccs1)C(=O)c1ccc(OC2CCN(Cc3ccccn3)CC2)cc1 | inactive
47 | COc1ccc(NC(=O)N[C@@H]2CC[C@@H](CCNS(=O)(=O)c3cccc(Cl)c3)O[C@@H]2CO)cc1 | inactive
48 | COc1ccc(NC(=O)N[C@H]2CC[C@@H](CCn3cc(C4(O)CCCC4)nn3)O[C@@H]2CO)cc1 | inactive
49 | Cc1ccc(OCC(=O)NC2CCSc3ccccc32)cc1 (stereo unspecified) | inactive
50 | O=C(NCCc1ccccc1)c1ccccc1NC(=O)C1CCCCC1C(=O)O (stereo unspecified) | inactive
51 | CC1CC2=C(C(=O)O1)C(c1ccc(Cl)cc1)Nc1ccccc1N2 (stereo unspecified) | inactive
52 | COc1ccc(C#Cc2ccc([C@H]3[C@@H](CO)N4CCCCN(S(=O)(=O)c5ccccc5)C[C@@H]34)cc2)cc1 | inactive
53 | C[C@H](CO)N1C[C@H](C)[C@@H](CN(C)Cc2ccc(Oc3ccccc3)cc2)Oc2ccc(NC(=O)Cn3cnnn3)cc2CC1=O | inactive
54 | Cc1ccc(S(=O)(=O)N(C)C[C@@H]2OCCCC[C@H](C)Oc3ccc(NS(=O)(=O)c4c(C)noc4C)cc3C(=O)N([C@H](C)CO)C[C@H]2C)cc1 | inactive
55 | C[C@@H]1CCCCO[C@@H](CN(C)C(=O)c2ccccc2)[C@@H](C)CN([C@@H](C)CO)C(=O)c2cc(NS(=O)(=O)c3ccc(F)cc3)ccc2O1 | inactive
56 | C[C@H](CO)N1C[C@H](C)[C@@H](CN(C)C(=O)Cc2ccccc2)OCCCC[C@H](C)Oc2ccc(NS(=O)(=O)c3ccc(F)cc3)cc2C1=O | inactive
57 | C[C@@H]1CN([C@H](C)CO)C(=O)c2cc(NC(=O)c3ccncc3)ccc2O[C@@H](C)CCCCO[C@H]1CN(C)Cc1ccc(Cl)c(Cl)c1 | inactive
58 | Cc1ccc(S(=O)(=O)N(C)C[C@@H]2OCCCC[C@H](C)Oc3ccc(NS(=O)(=O)c4c(C)noc4C)cc3C(=O)N([C@@H](C)CO)C[C@@H]2C)cc1 | inactive
59 | C[C@@H]1CCCCO[C@@H](CN(C)Cc2ccccc2)[C@@H](C)CN([C@H](C)CO)C(=O)c2cc(NC(=O)c3ccccc3)ccc2O1 | inactive
60 | C[C@@H]1CCCCO[C@@H](CN(C)S(C)(=O)=O)[C@H](C)CN([C@@H](C)CO)C(=O)c2cc(NS(=O)(=O)c3ccc(Cl)cc3)ccc2O1 | inactive
61 | C[C@@H]1CCCCO[C@@H](CN(C)S(=O)(=O)c2ccc(F)cc2)[C@@H](C)CN([C@H](C)CO)C(=O)c2cc(NC(=O)Nc3ccc(C(F)(F)F)cc3)ccc2O1 | inactive
